# High-throughput results (PubChem BioAssay)
# Shown is part of a subset that was picked to be rich in hits.
# NS1 function inh = blocks influenza NS1 protein function; Potency, µM (doses to about 46.1 µM), for inactives: at the highest dose activity, positive = more growth; hit rate 0.4% among 270,000; calls by dose curve; further: potency means the concentration at half of the fitted maximal effect; actives are rising curves; nearly all actives have a fitted effect of over 50% in size
#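 In this qHTS, NS1 from influenza A is expressed in budding yeast, where it slows growth. Cells are switched from glucose to 2% galactose medium (pH 6.0, -URA), treated with compound, and growth recovery is read at OD600.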
# Shiga toxin inh = blocks Shiga toxin action in Vero cells. Vero cells, Shiga toxin protein synthesis inhibition reporter. inhibition, % at 38.7 µM. hit rate 9.2% among 290,000. AID 2315; in the data active means inhibition mostly above about 28%, no sharp cut-off; inactive means mostly below about 43%; further: 0% is about no effect
# Cycloheximide cs = counter-screen for Shiga toxin inhibitors: cycloheximide protein synthesis inhibition. cell reporter, cycloheximide protein synthesis inhibition counterscreen. max response, %. hit rate 12% among 300,000; in the data active means max response mostly above about 13%, no sharp cut-off; inactive means mostly below about 14%; further: read at 38.3 µM for the half of the compounds with a filed dose; 0% is about no effect
# AmpC inh no detg = blocks E. coli AmpC beta-lactamase in detergent-free assay | hit rate 0.52% among 330,000 | AID 485341 | AmpC nitrocefin hydrolysis, absorbance 480 nm, 0.0001% Triton | Potency, µM (top dose mostly 57.1 µM), without a hit: top-dose activity change, negative = inhibition, actives largely listed as inhibitors;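 further: potency means the concentration at half of the fitted maximal effect; plate controls were no compound for no effect and no enzyme for full effect; nearly all actives have a fitted effect of over 20% in size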
# Target sequence (P00811 whole entry, looked up): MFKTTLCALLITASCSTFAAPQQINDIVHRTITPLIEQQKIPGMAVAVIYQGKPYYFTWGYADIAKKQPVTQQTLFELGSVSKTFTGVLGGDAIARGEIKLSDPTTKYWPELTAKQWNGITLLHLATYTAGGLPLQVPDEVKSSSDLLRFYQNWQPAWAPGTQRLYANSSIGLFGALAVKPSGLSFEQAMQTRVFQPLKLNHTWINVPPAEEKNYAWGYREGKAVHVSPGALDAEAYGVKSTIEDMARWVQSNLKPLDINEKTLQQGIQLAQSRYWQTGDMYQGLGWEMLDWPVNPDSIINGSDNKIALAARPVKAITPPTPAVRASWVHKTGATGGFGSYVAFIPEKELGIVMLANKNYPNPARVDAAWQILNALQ
#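 20 mM phosphate pH 7.0 + 0.01% (detergent screen) or 0.0001% Triton X-100; 5.3 nM AmpC reagent; cpd preinc 15 min RT; nitrocefin (800 uM stock) to start; A480 q20 s × 4 min; Activity was normalised to no-enzyme and no-compound control wells.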
# AmpC inh detg = inhibitors of E. coli AmpC beta-lactamase with detergent | AmpC hydrolysis of nitrocefin, absorbance 480 nm, 0.01% Triton | Potency, µM (doses to about 114 µM), without a hit: top-dose activity change, negative = inhibition, hits mostly inhibitors | hit rate 0.041% among 370,000 | AID 485294;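 further: potency means the concentration at half of the fitted maximal effect; 0% = no-compound wells and -100% = no-enzyme wells; nearly all actives have a fitted effect of over 25% in size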
#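 20 mM phosphate pH 7.0 + 0.01% (detergent screen) or 0.0001% Triton X-100; 5.3 nM AmpC reagent; cpd preinc 15 min RT; nitrocefin (800 uM stock) to start; A480 q20 s × 4 min; Activity was normalised to no-enzyme and no-compound control wells.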
# * hit, by the source's call; i = inactive; ? = inconclusive; . = no result given; + = active, no number; [ ] = dose if it differs, or a comment. Unless noted, the call rests on the fitted dose curve; in most records, active means well fitted curve in the direction sought with a large enough effect; inconclusive means small, poorly fitted or top-dose-only effect, or another doubt; inactive means no such curve, though single readings can be large; an effect the other way counts as inactive or inconclusive.
SMILES,NS1 function inh,Shiga toxin inh,Cycloheximide cs,AmpC inh no detg,AmpC inh detg
Cc1ccc(OC/C(=N\O)C(C)(C)C)c([N+](=O)[O-])c1,.,75.1*,34.0*,-28.2%,?
O=C(NCc1ccccn1)Nc1cc(Cl)ccc1Cl,-1.7%,90.2*,35.7,57.0%,-6.3%
Cc1[nH]n(-c2ccccc2)c(=O)c1N=Nc1c(Cl)cccc1Cl,3.3%,29.8,3.8,-8.4%,5.6%
O=C(NCc1ccccn1)Nc1cccc(NC(=O)NCc2ccccn2)c1,-1.2%,12.2,5.0,-19.6%,-13.1%
CC(C)C(=O)C(C)(C)CCc1ccccn1,0.3%,.,.,.,.
CCc1ccc(CN2CCc3nc(Nc4ccc5c(c4)OCCO5)ncc3C2)cc1,.,.,.,.,-2.8%
CCCCCCCCCC(=O)N/N=C/c1ccc(C)s1,0.4%,-9.8,4.0,-26.0%,12.0%
O=C(Nc1ccc2[nH]ncc2c1)c1cccc(F)c1,-2.9%,65.3*,29.0*,-11.3%,?
CC(=O)c1ccc(NC(=O)C(C)Nc2ccc(Cl)cc2)cc1 (stereo not given),.,20.0,9.0,-11.6%,3.8%
O=C(Nc1ccc(N2C(=O)C3C4C=CC(C4)C3C2=O)cc1Cl)c1cccs1 (stereo not given),.,3.4,6.4,-20.1%[11.4 µM],?
COC(=O)c1cc(-c2c(-c3ccc4c(c3)OCO4)noc2-c2ccsc2)cc([N+](=O)[O-])c1,7.5%,30.4,24.6*,-30.4%,-22.5%
CCC(=O)NCCc1nc2cc(NC(=O)c3ccc(Cl)cc3)ccc2n1C,0.3%,63.7*,51.9*,2.8%,-2.7%
COc1ccc(-n2c(C)cc(/C=C3\SC(=S)N(Cc4ccco4)C3=O)c2C)cc1,7.4%,-5.0,-2.0,-40.5%,-5.8%
COc1ccc(-n2cnc3cc(NCc4cccs4)ccc32)cc1,-117.7%,99.6*,50.9*,0.4%,-6.7%
CCCCc1nc2n[nH]c(N)c2c2c1CSC(C)(C)C2,11.2%,-3.8,-1.6,-16.5%,4.3%
CN(C)CCN(C(=O)c1ccc(S(=O)(=O)N(C)c2ccccc2)cc1)c1nc2cc3c(cc2s1)OCO3,14.5%,27.6,18.5*,8.0%,3.7%
COc1ccc(Nc2nc(-c3ccccc3O)nc3ccccc23)cc1,-2.9%,-14.2,-2.5,2µM*,0.1%
COc1cccc(C2=CC(c3cccs3)n3nnnc3N2)c1 (stereo not given),-3.9%,48.2*,40.6*,-39.3%,-4.8%
O=C1c2ccccc2C(=O)N1CCSc1ccccc1,-7.5%,60.8,34.3*,-17.4%,?
Cc1ccc(NC(=O)C2C3CC4OC(=O)C2C4C3)cc1Cl (stereo not given),4.3%,-3.8,6.1,-16.2%,-13.0%
CN(C)CCCN(C(=O)c1ccco1)c1nc2ccc(Br)cc2s1,.,-13.5,-3.7,43.4%,-0.2%
O=C(Nc1nccs1)C1CC=CCC1 (stereo not given),15.2%,27.2,-6.1,-12.7%,?
CCOc1cc(CN2CCN(S(=O)(=O)c3ccc(C)cc3)CC2)ccc1OC,.,.,.,.,1.8%
COc1cc(OC)cc(C(=O)Nc2ccc([N+](=O)[O-])cn2)c1,9.5%,18.6,10.2,-10.6%,9.0%
O=C(Nc1ccncc1)Nc1cccc(C(F)(F)F)c1,7.9%,18.3,7.1,-49.2%,?
SMILES,NS1 function inh,Shiga toxin inh,Cycloheximide cs,AmpC inh no detg,AmpC inh detg
COc1cccc(-c2cc(C(=O)N3CCN(c4ccc(F)cc4)CC3)no2)c1,3.2%,-17.0,-2.0,-12.7%,-4.5%
S=C(Nc1ccc2nccnc2c1)N1CCOCC1,-2.2%,48.2*,36.9*,-10.4%,3.0%
Cc1ccc(-c2cc(=O)c3ccccc3[nH]2)cc1,-12.8%,112.1*,29.2*,-16.6%,-4.1%
CNC(C)C#Cc1ccc2c(=O)c3c(OC)cccc3oc2c1 (stereo not given),19.2%,46.0*,36.5*,44.2%,-10.6%
CCCCCCCCCC(=O)Nn1cnc2ccccc2c1=O,-0.4%,-7.5,-1.7,28.3%,-1.2%
CCN(C(=O)/C=C/c1ccc(OC)cc1)C1CCCCC1,-23.0%,15.9,11.8*,0.5%,-2.9%
Cc1ccc(F)cc1CNC(=O)C1CCC(=O)N(CCCN2CCCC2=O)C1 (stereo not given),2.1%,18.4,22.3*,-6.8%,3.4%
O=C(CSc1ccccc1C(=O)O)NC1CCCCCC1,4.4%,24.3,-3.1,-13.5%,-3.6%
COc1ccc(C2NC(=O)N(C)C3=C2C(=O)N(c2ccc(C)cc2)C3)cc1 (stereo not given),.,.,.,.,-3.8%
COC(=O)Cn1c(=NC(=O)c2nc3ccccc3s2)sc2cc(S(C)(=O)=O)ccc21,7.5%,14.7,16.6*,-7.7%,-0.3%
COc1cccc(NC(=O)CSc2nc3cc(OC)c(OC)cc3c3nc(-c4ccccc4)nn23)c1,.,.,.,.,-0.5%
N#CCCN1CCCN(CCC#N)CCN(CCC#N)CCCN(CCC#N)CC1,2.2%,-11.6,-3.3,-9.1%,-0.6%
O=C(COc1ccc(Cl)cc1)N1CCCC1,6.6%,37.1*,12.2*,-7.2%,-1.5%
Nc1ccc(Cl)c(NC(=O)c2cccs2)c1,5.5%,+,16.4*,-4.6%,-13.4%
Cc1cc(C)c2nc3s/c(=C/c4ccccc4)c(=O)n3c2c1,5.6%,1.8,15.4,-18.1%,2.3%
O=C(Oc1ccc(/C=N/NC(=O)c2ccccc2O)cc1)c1ccccc1,-4.1%,24.9,15.7*,-42.7%,-8.1%
N#Cc1ncc(-c2ccc3c(c2)OCCOCCOCCOCCO3)nc1C#N,-3.6%,15.3,0.4,-15.6%,?
CC(=O)N(C)c1ccc(NC(=O)c2ccco2)cc1,5.2%,151.8*,29.7*,-5.2%,-13.9%
CC(C)CC(=O)OCc1cn(-c2ccccc2)nn1,-0.5%,53.3*,23.4*,-11.4%,-3.4%
Cc1ccc(C)c(-c2ccc(=O)n(Cc3c(F)cccc3Cl)n2)c1,-49.0%,28.1,15.9,20.5%,-2.6%
Cc1cc(C(=O)COC(=O)CNC(=O)c2ccccc2)c(C)n1CC1CCCO1 (stereo not given),-1.1%,134.5*,26.4*,9.1%,-4.9%
Cn1c(SCc2ccccc2)nnc1-c1ccncc1,9.5%,-8.6,0.4,-16.7%,?
Cc1ccccc1OCC(=O)Nc1sc2c(c1C(=O)OC(C)C)CCCC2,.,.,.,.,15.6%
COc1ccc2cc(-c3[nH]ncc3CN3CCCC3c3nonc3C)ccc2c1 (stereo not given),-0.3%,50.9*,34.6*,-26.7%,1.5%
Oc1ccc(Br)cc1/C=N/N1CCCCC1,0.6%,81.9*,52.4*,-29.3%,-9.7%
CCOC(=O)N/N=C1\CCc2ccccc21,-11.4%,73.1*,37.9*,-19.0%,-12.9%
CC(=O)c1nnn(-c2c(F)cccc2F)c1C,4.7%,18.5,12.2*,-8.5%,-9.7%
O=C(NCc1ccccc1Cl)c1nnc(Cc2ccc(Cl)cc2)o1,.,.,.,.,12.8%
Oc1ccc2ccccc2c1CNc1ccc(Br)cc1,9.0%,-5.3,5.4,?,-7.0%
